From PubChem BioAssay AID1347074 (Center for Chemical Genomics, University of Michigan, 2019)
About 2,800 (6%) of roughly 47,000 compounds were called active. This is one part of a sample in which actives are shown more often than they occur. A number with no mark means an inactive call. No stated cut-off is given here; in the data, active means z-score above about 3 (passing the limit was not always enough); inactive means the rest.

Biological target: Endoribonuclease Dicer (Homo sapiens) (UniProt Q9UPY3)
Test: Dicer cleavage of pre-miR-21 blockers – biochemical, cat-ELCCA, chemiluminescence, primary screen (AID 1347074);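 further: plate controls were vehicle for no effect and no enzyme for full effect; higher signal means more uncleaved substrate so more Dicer inhibition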
Settings: cat-ELCCA pre-miR-21 Dicer processing, at 25 µM, active compounds read high

Endoribonuclease Dicer (Homo sapiens), sequence (Q9UPY3 whole entry, looked up): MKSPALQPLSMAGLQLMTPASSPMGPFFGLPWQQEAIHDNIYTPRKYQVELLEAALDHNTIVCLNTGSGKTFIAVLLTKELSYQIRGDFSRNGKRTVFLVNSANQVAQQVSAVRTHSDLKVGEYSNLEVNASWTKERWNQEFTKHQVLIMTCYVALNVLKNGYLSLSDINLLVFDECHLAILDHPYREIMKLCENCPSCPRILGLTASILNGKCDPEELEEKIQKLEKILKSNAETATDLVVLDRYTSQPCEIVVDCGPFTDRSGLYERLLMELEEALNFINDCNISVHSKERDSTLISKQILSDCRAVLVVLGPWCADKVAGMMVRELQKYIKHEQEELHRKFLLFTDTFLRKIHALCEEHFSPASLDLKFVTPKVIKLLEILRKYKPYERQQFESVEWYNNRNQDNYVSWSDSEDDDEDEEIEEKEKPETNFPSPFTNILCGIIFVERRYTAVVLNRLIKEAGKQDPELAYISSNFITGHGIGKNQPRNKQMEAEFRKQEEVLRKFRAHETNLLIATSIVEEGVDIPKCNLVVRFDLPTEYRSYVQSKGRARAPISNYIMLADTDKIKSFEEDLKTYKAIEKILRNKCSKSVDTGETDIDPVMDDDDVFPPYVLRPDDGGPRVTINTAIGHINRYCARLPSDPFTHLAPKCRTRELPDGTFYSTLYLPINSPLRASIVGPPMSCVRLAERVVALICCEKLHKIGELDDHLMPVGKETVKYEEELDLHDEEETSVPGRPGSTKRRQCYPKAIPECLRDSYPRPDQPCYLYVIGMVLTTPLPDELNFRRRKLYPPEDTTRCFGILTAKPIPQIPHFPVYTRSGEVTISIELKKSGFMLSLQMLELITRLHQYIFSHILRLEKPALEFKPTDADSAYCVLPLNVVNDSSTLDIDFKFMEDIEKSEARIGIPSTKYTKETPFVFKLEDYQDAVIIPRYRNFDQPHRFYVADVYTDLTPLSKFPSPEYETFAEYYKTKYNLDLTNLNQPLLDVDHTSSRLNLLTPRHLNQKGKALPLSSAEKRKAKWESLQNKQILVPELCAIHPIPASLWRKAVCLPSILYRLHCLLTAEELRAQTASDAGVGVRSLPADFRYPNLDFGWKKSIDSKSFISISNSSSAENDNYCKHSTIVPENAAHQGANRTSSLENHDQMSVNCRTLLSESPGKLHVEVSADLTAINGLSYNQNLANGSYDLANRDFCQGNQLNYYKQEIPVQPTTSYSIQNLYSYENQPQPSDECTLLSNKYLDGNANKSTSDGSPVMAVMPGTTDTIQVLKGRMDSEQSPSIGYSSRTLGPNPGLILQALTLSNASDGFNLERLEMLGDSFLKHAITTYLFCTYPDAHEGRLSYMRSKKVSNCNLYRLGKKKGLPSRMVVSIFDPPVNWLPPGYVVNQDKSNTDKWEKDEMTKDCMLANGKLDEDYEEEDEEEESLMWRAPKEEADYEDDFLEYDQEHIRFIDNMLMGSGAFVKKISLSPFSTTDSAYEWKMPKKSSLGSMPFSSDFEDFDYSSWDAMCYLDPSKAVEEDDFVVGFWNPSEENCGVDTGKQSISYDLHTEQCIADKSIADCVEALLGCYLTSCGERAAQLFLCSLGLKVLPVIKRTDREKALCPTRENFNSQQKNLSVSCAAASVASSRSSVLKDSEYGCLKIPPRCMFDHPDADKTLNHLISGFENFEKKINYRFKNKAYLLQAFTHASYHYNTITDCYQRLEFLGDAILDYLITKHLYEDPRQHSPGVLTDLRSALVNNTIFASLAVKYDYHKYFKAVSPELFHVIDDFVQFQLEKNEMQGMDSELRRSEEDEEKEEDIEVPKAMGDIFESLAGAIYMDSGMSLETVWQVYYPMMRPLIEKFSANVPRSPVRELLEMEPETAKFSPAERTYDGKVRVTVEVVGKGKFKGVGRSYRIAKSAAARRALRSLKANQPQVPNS

First: CCCCSc1nnc2c(n1)OC=Nc1ccc(Br)cc1-2
Second: Cc1ccc(O)c(-c2cnc3ccccc3n2)c1
The z-score of the first is higher: 1.93 for the first, -1.69 for the second.

Compared with `N#C/C(=C\N1CCc2ccccc21)C(=O)c1cccc(C(F)(F)F)c1`, `O=C(CS(=O)(=O)c1ccc(C(F)(F)F)cn1)NNC(=O)c1ccccc1` is higher in z-score: -2.08 for the first, 0.59 for the second.

First: O=C(CSc1nc2ccccc2nc1N1CCCC1)N1CCN(c2ccccc2)CC1
Second: O=C(CSc1nc2ccccc2nc1N1CCOCC1)Nc1ccccc1
The z-score of the first is lower: 1.57 for the first, 1.99 for the second.

First: N#CC1=C(N)Oc2ccc3ccccc3c2C1c1ccc(F)cc1 (stereo not given)
Second: Cc1[nH]nc2c1C(c1ccccc1Cl)C(C#N)=C(N)O2 (stereo not given)
The z-score of the first is higher: -0.03 for the first, -1.03 for the second.

Compared with `O=C(O)c1ccc(N2C(=O)CC(N3CCCCC3)C2=O)cc1` (stereo not given), `CC1=C(C(=O)OC2CCCCC2)C(c2cccnc2)C2=C(CCCC2=O)N1` (stereo not given) is lower in z-score: -0.35 for the first, -0.48 for the second.

First: COc1ccc(CCNC(=O)CCC(=O)O)cc1OC
Second: COc1ccc(CCNCC(O)Cn2ccc3ccccc32)cc1OC (stereo not given)
The z-score of the first is higher: 1.57 for the first, -0.31 for the second.

Compared with `COC(=O)C(C(=O)OC)=C(SC)SC`, `CCOC(=O)c1cc(Sc2ccccc2)cc(C(=O)OCC)n1` is higher in z-score: -1.16 for the first, -0.71 for the second.

First: CC1(C)CC2(CC(C)(c3csc(Nc4ccccc4)n3)OC2=O)C(=O)O1 (stereo not given)
Second: CC1(C)CC(=O)C=C(Nc2ccccc2)C1
The z-score of the first is lower: 1.11 for the first, 2.68 for the second.

First: O=[N+]([O-])c1ccc(CC(O)N2CCN(c3nc4ccc(Cl)cc4s3)CC2)cc1 (stereo not given)
Second: O=C(c1cccs1)c1nn(-c2ccccc2)c2nc(=O)c(Cc3ccc(Cl)cc3)nn12
The z-score of the first is lower: -0.91 for the first, -0.23 for the second.

Going from `COc1ccc2[nH]cc(CCC(=O)O)c2c1` to `COc1cccc(-n2[nH]nnc2=S)c1`, the z-score falls from 2.43 to 1.1.

Compared with `Cc1cc(C)cc(Oc2coc3cc(OCC(=O)O)ccc3c2=O)c1`, `CC1=NOC(=O)C1C(c1cccc(Br)c1)c1c(C)[nH]n(-c2ccccc2)c1=O` (stereo not given) is lower in z-score: -0.66 for the first, -4.75 for the second.

Compared with `O=S(=O)(c1cc(Cl)c(Cl)cc1Cl)N1CCc2[nH]c3ccc(F)cc3c2C1`, `Cc1ccc(-n2nnnc2-c2ccc(Cl)c(Cl)c2)c(C)c1` is lower in z-score: -0.85 for the first, -1.31 for the second.

Compared with `Nc1n[nH]c2c1CSc1ccc(Cl)cc1-2`, `Cc1ccc(-c2nc3ccccc3[nH]2)cc1N` is higher in z-score: -4.16 for the first, 0.04 for the second.

Going from `Cc1ccc2nc(Nc3ncc4c(n3)CC(C)(C)CC4=O)nc(C)c2c1` to `CCc1ccc(C2C(C(=O)OC)=C(C)NC3=C2C(=O)CC(C)(C)C3)cc1` (stereo not given), the z-score falls from 1.2 to 0.1.

Compared with `CCOC(=O)c1cc(CC)sc1NC(=O)c1cccc(C(F)(F)F)c1`, `CCOC(=O)c1cc(-c2ccccc2)sc1NC(=S)N1CCN(c2ccccc2)CC1` is higher in z-score: 0.82 for the first, 1.09 for the second.

Compared with `O=[N+]([O-])c1cccc(C2CC(c3ccccc3)=Nc3ccccc3S2)c1` (stereo not given), `COc1ccc(-c2c(C)nn3c2N=C(c2ccccc2)CC3c2ccco2)cc1` (stereo not given) is higher in z-score: -1.81 for the first, -0.12 for the second.

First: COc1cccc(-c2ccc(-c3noc(-c4cccc(OC)c4)n3)c(OC)n2)c1
Second: COc1ccc(O)c(C2=NN3C(C2)c2cccc(OC)c2OC3c2ccccc2)c1 (stereo not given)
The z-score of the first is lower: 0.01 for the first, 1.51 for the second.

First: COc1cccc(C2Oc3ccccc3C3CC(c4ccccc4O)=NN32)c1OC (stereo not given)
Second: COc1cc2c(cc1OC)C(c1ccccc1)=NC(C)(C)C2
The z-score of the first is higher: 6.13 for the first, 0.36 for the second.

Going from `Cn1c(-c2ccccc2)cnc1NCc1c(F)cccc1Cl` to `Nc1cccc(CCc2nc3ccccc3[nH]2)c1`, the z-score falls from 2.86 to 1.56.

First: CCCCn1nnc2sc3c(c2c1=O)CCCC3
Second: O=C(CSc1nc2c(c(C(F)(F)F)n1)CCc1ccccc1-2)NCc1cccnc1
The z-score of the first is lower: -0.96 for the first, 2.31 for the second.

Compared with `O=C(CSc1nc2c(c(C(F)(F)F)n1)CCc1ccccc1-2)N1CCOCC1`, `CCOC(=O)c1nnn2c1nc(N1CCN(c3ccccc3)CC1)c1ccccc12` is higher in z-score: 0.53 for the first, 0.67 for the second.

First: COc1cc2c(cc1OC)C(C)N(Cc1cc(C)c(O)c(C)c1)CC2 (stereo not given)
Second: Cc1cc2c(cc1C)CSC(C)(c1cccc([N+](=O)[O-])c1)SC2
The z-score of the first is higher: -0.23 for the first, -1.77 for the second.

First: O=C(CC1(O)C(=O)N(CCc2ccccc2)c2ccccc21)c1cccc(-n2cccc2)c1 (stereo not given)
Second: Oc1ccc(C2Nc3cccc4cccc(c34)N2)cc1
The z-score of the first is lower: -0.51 for the first, 0.15 for the second.

Going from `CC(C)N(CCC#N)CN1C(=O)c2ccccc2C1=O` to `Cc1ccc(C2CC(c3cccc(C)c3)n3nc(N)nc3N2)cc1` (stereo not given), the z-score falls from 1.63 to 0.14.

Compared with `FC(F)(F)c1ccc(/C=N/Nc2nccc(C(F)(F)F)n2)cc1`, `FC(F)(F)c1ccnc(NCCNc2nccc(C(F)(F)F)n2)c1` is lower in z-score: 0.54 for the first, -0.42 for the second.

With `O=C(CSc1nc2ccccc2nc1N1CCCC1)NCc1cccs1` the z-score was 3.04 (active).
`COc1ccc(CCNC(N)=O)cc1OC` was tested, and the z-score was 5.13 (active).
For `Cc1[nH]cc(Br)c(=O)c1OCC(=O)O`, the z-score was 4.04 (active).
`O=C1C=C(NNc2ccccc2)CCC1` was tested, and the z-score was 3.26 (active).
In the case of `NC(=S)NNC(=O)c1cccc(C(F)(F)F)c1`, the z-score is reported as 33.4 (active).
For `C1=CC2CC1CC2CN1CCN(Cc2c[nH]c3ccccc23)CC1` (stereo not given), the z-score was 4.79 (active).
`COc1cccc2c1OC(c1ccccc1F)N1N=C(c3ccccc3O)CC21` (stereo not given) was tested, and the z-score was 5.58 (active).
In the case of `Nc1ccc(/C=C/c2nc3ccccc3[nH]2)cc1`, the z-score is reported as 4.8 (active).
In the case of `CC(C)(C)OC(=O)n1ccc2cc(Br)ccc21`, the z-score is reported as 3.27 (active).
In the case of `CC(=O)Oc1cc2c(C(=O)N3CCN(c4ccccc4)CC3)c(C)oc2c2ccccc12`, the z-score is reported as 3.08 (active).
With `C1=C(c2cccs2)CC(c2cccs2)=NN=C1c1cccs1` the z-score was 3.06 (active).
For `O=C(O)C1C2C=CC(C2)C1C(=O)N1CCN(CCO)CC1` (stereo not given), the z-score was 3.56 (active).
`FC(F)(F)c1cccc(NC(=S)NNc2nccc(C(F)(F)F)n2)c1` was tested, and the z-score was 3.39 (active).
In the case of `COc1cccc(C2Nc3cccc4cccc(c34)N2)c1`, the z-score is reported as 3.24 (active).
In the case of `Cc1ccc(C2Nc3cccc4cccc(c34)N2)cc1`, the z-score is reported as 3.06 (active).
